Test results taken from PubChem BioAssay (EPA / NIEHS).
Active and inactive are the calls of the source. Rule for the calls: active = hit-call score of the fitted dose curve at least 0.9, where 1 is the maximum; inactive = score below 0.9.

What was measured:
Settings in all cases: mRNA level, 48 h; actives raise or lower the signal
[1] = read-out: Tumor necrosis factor receptor superfamily member 6 (Homo sapiens) (UniProt P25445); assay: LTEA_HepaRG_FAS: Life Technologies and Expression Analysis (LTEA) Assay for Fas cell surface death receptor (FAS) using HepaRG (AID 2283447)
Outline: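 Differentiated human HepaRG cells, pre-cultured 48 h, were exposed in duplicate for 48 h to 8-point half-log concentrations (top 100 uM, 0.5% DMSO) in serum-free induction medium; FAS mRNA measured by qRT-PCR, normalized to ACTB/GAPDH/POLR2A, bidirectional fit versus DMSO.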

[2] = read-out: Fatty acid synthase (Homo sapiens) (UniProt P49327); assay: LTEA_HepaRG_FASN: Life Technologies and Expression Analysis (LTEA) Assay for Fatty Acid Synthase (FASN) using HepaRG (AID 2283448)
Outline: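 In human HepaRG cultures, 48 h chemical exposure (up to 100 uM, 0.5% DMSO) preceded TaqMan qRT-PCR of FASN.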

[3] = read-out: Cyclin D2 (CCND2), CCND2 (gene 894); assay: LTEA_HepaRG_CCND2: Life Technologies and Expression Analysis (LTEA) Assay for Cyclin D2 (CCND2) using HepaRG (AID 2283449);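 note: CCND2 transcript measured by TaqMan qRT-PCR and normalised to three housekeeping genes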
Outline: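 In this HepaRG study, an eight-point concentration series (max 100 uM, 0.5% DMSO) is applied for 48 h. CCND2 mRNA change is derived by qRT-PCR normalised to ACTB, GAPDH and POLR2A.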

[4] = read-out: Cyclin Dependent Kinase Inhibitor 1A (CDKN1A), CDKN1A (gene 1026); assay: LTEA_HepaRG_CDKN1A: Life Technologies and Expression Analysis (LTEA) Assay for Cyclin Dependent Kinase Inhibitor 1A (CDKN1A) using HepaRG (AID 2283450)
Outline: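 Cryopreserved HepaRG cells were plated and cultured 48 h, then switched to serum-free induction medium. Chemicals (eight half-log concentrations, top 100 uM, 0.5% DMSO) were applied for 48 h. Lysates underwent qRT-PCR for CDKN1A with housekeeping normalization.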

[5] = read-out: catalase (CAT), CAT (gene 847); assay: LTEA_HepaRG_CAT: Life Technologies and Expression Analysis (LTEA) Assay for catalase (CAT) using HepaRG (AID 2283452);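 for AC50: TaqMan qRT-PCR signal normalized to ACTB GAPDH and POLR2A housekeeping genes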
Outline: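 Differentiated HepaRG cells in serum-free induction medium were dosed 48 h in duplicate, eight half-log concentrations from 100 uM in 0.5% DMSO. Transcript measured by TaqMan qRT-PCR, normalised to ACTB/GAPDH/POLR2A, fitted bidirectionally against DMSO.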

[6] = read-out: CFLAR gene, CFLAR (gene 8837); assay: LTEA_HepaRG_CFLAR: Life Technologies and Expression Analysis (LTEA) Assay for CFLAR gene using HepaRG (AID 2283455)
Outline: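 Gain- or loss-of-signal changes in CFLAR transcript were fitted bidirectionally relative to 0.5% DMSO. Cells (HepaRG, duplicate wells) were dosed for 48 h across eight half-log concentrations topping at 100 uM; quantitation by TaqMan qRT-PCR.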

[7] = read-out: Forkhead box O1 (FOXO1), FOXO1 (gene 2308); assay: LTEA_HepaRG_FOXO1: Life Technologies and Expression Analysis (LTEA) Assay for Forkhead box O1 (FOXO1) using HepaRG (AID 2283456)
Outline: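 Using one lot of HepaRG hepatic cells kept in 0.5% DMSO, the team applied test chemicals in duplicate, half-log dilutions from 100 uM, for 48 h. Expression, normalised to ACTB/GAPDH/POLR2A, was compared with vehicle in either direction.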

[8] = read-out: growth arrest and DNA damage 45 (GADD45A), GADD45A (gene 1647); assay: LTEA_HepaRG_GADD45A: Life Technologies and Expression Analysis (LTEA) Assay for growth arrest and DNA damage 45 (GADD45A) using HepaRG (AID 2283458)
Outline: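 Eight-point concentration-response in HepaRG cells: 48 h chemical exposure, 0.5% DMSO vehicle, top dose 100 uM. Normalized qRT-PCR mRNA readout with bidirectional fitting relative to DMSO.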

[9] = read-out: Forkhead box O3 (FOXO3), FOXO3 (gene 2309); assay: LTEA_HepaRG_FOXO3: Life Technologies and Expression Analysis (LTEA) Assay for Forkhead box O3 (FOXO3) using HepaRG (AID 2283459)
Outline: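 Gene-expression endpoint: FOXO3 transcript level by qRT-PCR in HepaRG cultures treated 48 h with chemicals up to 100 uM (half-log, 0.5% DMSO vehicle).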

[10] = read-out: ABC Transporter (ABCB1), ABCB1 (gene 5243); assay: LTEA_HepaRG_ABCB1: Life Technologies and Expression Analysis (LTEA) Assay for ABC Transporter (ABCB1) using HepaRG (AID 2283460)
Outline: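 Human liver HepaRG line treated 48 h with up to 100 uM compound (eight half-log points, 0.5% DMSO); ABCB1 mRNA change fitted bidirectionally against DMSO controls.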

[11] = read-out: growth arrest and DNA damage 45 (GADD45B), GADD45B (gene 4616); assay: LTEA_HepaRG_GADD45B: Life Technologies and Expression Analysis (LTEA) Assay for growth arrest and DNA damage 45 (GADD45B) using HepaRG (AID 2283461)
Outline: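 Values are bidirectional concentration-response fits against 0.5% DMSO controls. Underlying data: qRT-PCR mRNA levels in human HepaRG liver cells treated 48 h in serum-free induction medium, eight concentrations topping at 100 uM.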

[12] = read-out: ABC Transporter (ABCC3), ABCC3 (gene 8714); assay: LTEA_HepaRG_ABCC3: Life Technologies and Expression Analysis (LTEA) Assay for ABC Transporter (ABCC3) using HepaRG (AID 2283462)
Outline: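 Differentiated HepaRG liver cells receive test chemicals at eight concentrations (max 100 uM) for 48 h. Expression of ABCC3 is quantified by qRT-PCR against ACTB, GAPDH and POLR2A, and activity is fitted in both directions against the DMSO control.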

[13] = read-out: ABC Transporter (ABCB11), ABCB11 (gene 8647); assay: LTEA_HepaRG_ABCB11: Life Technologies and Expression Analysis (LTEA) Assay for ABC Transporter (ABCB11) using HepaRG (AID 2283463)
Outline: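 Using HepaRG cultures held in 0.5% DMSO, chemicals were tested at half-log dilutions from 100 uM for 48 h. Induction or suppression of ABCB11 mRNA, normalized to ACTB, GAPDH and POLR2A, was fitted bidirectionally against vehicle.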

[14] = read-out: ABC Transporter (ABCC2), ABCC2 (gene 1244); assay: LTEA_HepaRG_ABCC2: Life Technologies and Expression Analysis (LTEA) Assay for ABC Transporter (ABCC2) using HepaRG (AID 2283464)
Outline: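 Gene expression of ABCC2 was determined by qRT-PCR in HepaRG cells exposed 48 h to chemicals (highest 100 uM, half-log dilutions). Activity was fitted in both directions relative to 0.5% DMSO vehicle.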

[15] = read-out: Broad substrate specificity ATP-binding cassette transporter ABCG2 (Homo sapiens) (UniProt Q9UNQ0); assay: LTEA_HepaRG_ABCG2: Life Technologies and Expression Analysis (LTEA) Assay for ABC Transporter (ABCG2) using HepaRG (AID 2283465)
Outline: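 Gene expression of ABCG2 in HepaRG liver cells is quantified by qRT-PCR following 48 h exposure across an eight-point series topping at 100 uM. Values come from bidirectional fitting relative to DMSO vehicle.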

[16] = read-out: Cyclin D1 (CCND1), CCND1 (gene 595); assay: LTEA_HepaRG_CCND1: Life Technologies and Expression Analysis (LTEA) Assay for Cyclin D1 (CCND1) using HepaRG (AID 2283451);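 for AC50: TaqMan qRT-PCR transcript level normalised to ACTB GAPDH and POLR2A housekeeping genes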
Outline: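 Human liver HepaRG line; 48 h dosing, 8 conc. ≤100 uM, 0.5% DMSO; TaqMan qRT-PCR mRNA, 3 housekeeping genes; bidirectional curve fit vs DMSO.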

[17] = read-out: flavin-containing dimethylaniline monooxygenases 3 (FMO3), FMO3 (gene 2328); assay: LTEA_HepaRG_FMO3: Life Technologies and Expression Analysis (LTEA) Assay for flavin-containing dimethylaniline monooxygenases 3 (FMO3) using HepaRG (AID 2283453)
Outline: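 Eight-point concentration-response in serum-free HepaRG cultures (top 100 uM, 0.5% DMSO, 48 h). Read-out: FMO3 mRNA level normalized to three endogenous control genes, fitted bidirectionally versus vehicle.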

[18] = read-out: Cytochrome P450 (CYP1A1), CYP1A1 (gene 1543); assay: LTEA_HepaRG_CYP1A1: Life Technologies and Expression Analysis (LTEA) Assay for Cytochrome P450 (CYP1A1) using HepaRG (AID 2283454)
Outline: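 Induction of CYP1A1 mRNA in a human hepatic cell line was measured 48 h after dosing, with 1 mM phenobarbital as induction positive control and 0.5% DMSO vehicle as baseline for bidirectional curve fitting.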

Measured: AC50

Chain of Broad substrate specificity ATP-binding cassette transporter ABCG2 (Homo sapiens) (Q9UNQ0 whole entry, looked up): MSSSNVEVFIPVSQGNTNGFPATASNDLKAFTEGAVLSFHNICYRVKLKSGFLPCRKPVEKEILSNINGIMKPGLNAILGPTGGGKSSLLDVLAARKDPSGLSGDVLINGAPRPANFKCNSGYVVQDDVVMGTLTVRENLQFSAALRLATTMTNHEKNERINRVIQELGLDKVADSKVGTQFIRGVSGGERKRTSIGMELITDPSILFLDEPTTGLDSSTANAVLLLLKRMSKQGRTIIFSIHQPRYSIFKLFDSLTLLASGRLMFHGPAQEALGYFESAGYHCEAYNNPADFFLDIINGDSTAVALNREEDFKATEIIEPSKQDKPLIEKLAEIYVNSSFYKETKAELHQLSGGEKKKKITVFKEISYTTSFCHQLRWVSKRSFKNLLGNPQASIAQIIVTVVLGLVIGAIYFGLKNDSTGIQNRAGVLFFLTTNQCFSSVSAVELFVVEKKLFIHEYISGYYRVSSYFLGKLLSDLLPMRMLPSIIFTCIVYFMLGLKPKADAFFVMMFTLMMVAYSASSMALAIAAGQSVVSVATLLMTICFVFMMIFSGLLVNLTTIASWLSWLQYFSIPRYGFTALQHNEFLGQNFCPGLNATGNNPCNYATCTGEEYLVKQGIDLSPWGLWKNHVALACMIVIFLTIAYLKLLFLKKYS
Chain of Fatty acid synthase (Homo sapiens) (P49327 whole entry, looked up): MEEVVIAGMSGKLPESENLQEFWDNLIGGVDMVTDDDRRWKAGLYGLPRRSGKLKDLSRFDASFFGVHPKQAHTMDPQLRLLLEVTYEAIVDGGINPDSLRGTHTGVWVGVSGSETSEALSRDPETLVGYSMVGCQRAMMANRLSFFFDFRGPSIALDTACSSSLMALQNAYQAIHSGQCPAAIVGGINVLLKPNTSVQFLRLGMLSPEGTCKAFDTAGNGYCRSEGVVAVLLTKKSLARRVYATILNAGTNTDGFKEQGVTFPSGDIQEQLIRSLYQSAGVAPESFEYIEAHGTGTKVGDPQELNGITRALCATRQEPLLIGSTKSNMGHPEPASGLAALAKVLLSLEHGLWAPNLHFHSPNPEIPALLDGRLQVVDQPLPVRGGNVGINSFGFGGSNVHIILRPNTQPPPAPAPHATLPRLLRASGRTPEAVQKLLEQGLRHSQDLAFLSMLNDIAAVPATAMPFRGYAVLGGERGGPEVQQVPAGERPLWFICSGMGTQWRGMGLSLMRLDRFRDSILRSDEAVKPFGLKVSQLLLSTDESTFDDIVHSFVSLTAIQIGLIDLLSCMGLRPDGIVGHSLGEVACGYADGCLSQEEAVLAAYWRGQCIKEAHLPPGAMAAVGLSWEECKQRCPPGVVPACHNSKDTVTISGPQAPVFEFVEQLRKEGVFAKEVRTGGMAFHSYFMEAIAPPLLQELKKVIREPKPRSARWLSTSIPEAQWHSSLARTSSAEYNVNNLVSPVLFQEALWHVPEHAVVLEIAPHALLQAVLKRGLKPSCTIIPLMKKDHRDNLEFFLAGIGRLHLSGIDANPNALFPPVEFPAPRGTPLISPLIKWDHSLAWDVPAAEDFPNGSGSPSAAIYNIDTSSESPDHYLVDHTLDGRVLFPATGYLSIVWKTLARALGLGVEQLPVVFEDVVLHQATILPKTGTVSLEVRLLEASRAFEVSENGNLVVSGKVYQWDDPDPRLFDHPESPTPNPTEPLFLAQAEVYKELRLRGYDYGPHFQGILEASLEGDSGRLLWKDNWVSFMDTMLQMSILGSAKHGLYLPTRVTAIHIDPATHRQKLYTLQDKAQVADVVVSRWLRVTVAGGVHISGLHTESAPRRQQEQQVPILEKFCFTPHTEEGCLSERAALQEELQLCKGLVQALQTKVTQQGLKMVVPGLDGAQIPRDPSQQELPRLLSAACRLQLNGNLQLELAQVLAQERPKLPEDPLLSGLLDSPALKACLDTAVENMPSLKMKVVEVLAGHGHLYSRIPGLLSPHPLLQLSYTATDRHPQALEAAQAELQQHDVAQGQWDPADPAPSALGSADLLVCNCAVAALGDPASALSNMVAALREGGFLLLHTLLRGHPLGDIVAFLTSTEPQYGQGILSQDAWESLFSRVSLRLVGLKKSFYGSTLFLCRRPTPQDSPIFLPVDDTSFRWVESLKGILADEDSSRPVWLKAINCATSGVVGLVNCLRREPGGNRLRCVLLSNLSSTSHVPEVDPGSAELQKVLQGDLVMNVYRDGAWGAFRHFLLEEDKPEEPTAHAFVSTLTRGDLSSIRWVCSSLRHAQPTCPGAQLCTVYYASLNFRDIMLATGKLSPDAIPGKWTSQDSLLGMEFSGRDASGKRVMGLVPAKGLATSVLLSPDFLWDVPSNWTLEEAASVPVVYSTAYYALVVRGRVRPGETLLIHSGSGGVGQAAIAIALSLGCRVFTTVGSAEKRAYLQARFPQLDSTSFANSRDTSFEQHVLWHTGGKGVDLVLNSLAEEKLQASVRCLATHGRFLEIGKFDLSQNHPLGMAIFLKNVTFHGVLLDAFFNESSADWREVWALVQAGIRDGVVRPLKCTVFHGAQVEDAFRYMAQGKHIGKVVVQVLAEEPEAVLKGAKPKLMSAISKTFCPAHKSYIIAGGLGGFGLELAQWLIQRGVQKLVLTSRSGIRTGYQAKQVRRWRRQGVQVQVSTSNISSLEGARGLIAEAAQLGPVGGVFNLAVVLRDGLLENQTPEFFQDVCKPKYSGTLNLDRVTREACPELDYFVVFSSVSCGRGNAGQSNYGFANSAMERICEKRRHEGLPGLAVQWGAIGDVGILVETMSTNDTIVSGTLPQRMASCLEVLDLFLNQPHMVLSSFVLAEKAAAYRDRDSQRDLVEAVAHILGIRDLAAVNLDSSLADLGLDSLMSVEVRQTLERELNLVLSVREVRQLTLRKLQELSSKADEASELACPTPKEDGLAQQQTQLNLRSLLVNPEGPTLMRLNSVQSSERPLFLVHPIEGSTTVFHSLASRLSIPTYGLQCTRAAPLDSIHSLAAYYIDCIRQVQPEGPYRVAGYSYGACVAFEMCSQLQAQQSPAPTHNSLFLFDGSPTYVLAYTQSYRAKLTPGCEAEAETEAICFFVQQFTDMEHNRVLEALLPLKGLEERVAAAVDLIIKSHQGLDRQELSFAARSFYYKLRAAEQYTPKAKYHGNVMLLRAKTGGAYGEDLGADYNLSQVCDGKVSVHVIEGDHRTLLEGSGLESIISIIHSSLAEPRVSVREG

O=c1ccc2ccccc2o1
not listed: [16] | [17] | [18]
inactive: all other assays above

O=C(OCCCCCCOC(=O)c1ccccc1)c1ccccc1
not listed: [17] | [18]
inactive: all other assays above

CCCCCCCCOc1ccc(C(=O)c2ccccc2)c(O)c1
active: [18] 50 µM
not listed: [16]
inactive: all other assays above

c1ccc2ccccc2c1
not listed: [11] | [16] | [18]
inactive: all other assays above

CN(C)C(=O)C1(N2CCCCC2)CCN(CC[C@@]2(c3ccc(Cl)c(Cl)c3)CN(C(=O)c3ccccc3)CCO2)CC1
inactive: [1] | [3] | [8] | [9] | [15]
active: [2] 61 µM | [4] 84.3 µM | [5] 17.2 µM | [6] 61.9 µM | [7] 47.2 µM | [10] 23.4 µM | [12] 79.4 µM | [13] 26 µM | [14] 23.7 µM

CC(C)(C)c1csc(-c2cc3cc(OCc4ccccc4CC(=O)O)ccc3o2)n1
inactive: [1] | [3] | [4] | [8] | [9] | [12]
active: [2] 84 µM | [5] 28.3 µM | [18] 12.2 µM | [6] 73.5 µM | [7] 81.3 µM | [10] 79 µM | [11] 42.6 µM | [13] 15.8 µM | [14] 93.8 µM | [15] 15.8 µM

CCN(Cc1cccc(S(=O)(=O)O)c1)c1ccc(C(=C2C=CC(=[N+](CC)Cc3cccc(S(=O)(=O)O)c3)C=C2)c2ccccc2S(=O)(=O)[O-])cc1
not listed: [11] | [16] | [17] | [18]
inactive: all other assays above

CC1(C)NC(=O)N(c2ccc([N+](=O)[O-])c(C(F)(F)F)c2)C1=O
active: [4] 80.8 µM | [8] 50 µM | [10] 50 µM | [12] 75.3 µM | [13] 77.1 µM | [15] 29.3 µM
not listed: [3] | [5] | [17] | [18]
inactive: all other assays above

CCN(CC)C(=O)c1cc(S(=O)(=O)Cc2ccccc2)c(N2CCC(c3ccccc3)CC2)cc1N(CC)CCN(C)C
active: [1] 30.3 µM | [2] 4.87 µM | [5] 30.2 µM | [10] 35.1 µM | [12] 31 µM | [14] 30.8 µM
not listed: [17] | [18]
inactive: all other assays above

Cc1cccc2ccccc12
not listed: [16]
inactive: all other assays above

CN(C)c1ccc(C(=C2C=CC(=[N+](C)C)C=C2)c2ccc(N(C)C)cc2)cc1
active: [2] 3.9 µM | [16] 37.1 µM | [5] 3.73 µM | [6] 29.6 µM | [7] 10.1 µM | [8] 50 µM | [9] 17.4 µM | [10] 12.9 µM | [12] 85.8 µM | [13] 3.65 µM | [14] 18.8 µM
inactive: [1] | [3] | [4] | [15]
